Common to all, as to format: functional
Assay [1] concerns Plasmodium falciparum. The assay is described as follows: GSK_TCMDC: Inhibition of Plasmodium falciparum 3D7 in whole red blood cells, using parasite LDH activity as an index of growth. Test compounds present at 2uM.
Assay [2] deals with Plasmodium falciparum. Kind of assay: GSK_TCMDC: Inhibition of Plasmodium falciparum Dd2 in whole red blood cells, using parasite LDH activity as an index of growth. Test compounds present at 2uM.
For the next assay, the system named is HepG2. Kind of assay: GSK_TCMDC: Percent inhibition of human HepG2 cell line. Test compounds present at 10uM.

As usually defined, the Inhibition is how much of the control response was suppressed. `CN1CCC(N2CCN(Cc3cccc(-c4ccc(-c5nc6cc(F)ccc6[nH]5)cc4)c3)CC2)CC1.O=C(O)C(F)(F)F`: the Inhibition in the assay on Plasmodium falciparum [1] came out at 100%; with Plasmodium falciparum [2] it was 100%; in the assay with HepG2, 92%.
For the molecule `O=C(Nc1ccc(-c2cccc(-c3nc4ccccc4[nH]3)c2)cc1)Nc1ccc(F)c(F)c1F`, the Inhibition in the assay with Plasmodium falciparum [1] worked out at 100%; with Plasmodium falciparum [2] it was 96%; with HepG2, 74%.
For `COc1cc2nc(NCCc3ccccc3)nc(NCCCc3ccccc3)c2cc1OC` the same measures were 100%, 100% and 21%.
Take `Cc1ccc(-n2cc(CNCC3CCN(CCO)CC3)c(-c3ccc(F)cc3)n2)cc1`: the Inhibition amounted to 91% in the assay with Plasmodium falciparum [1], 18% in the assay with Plasmodium falciparum [2] and 29% with HepG2.
For `CC(C)(C)c1ccc(CN2CCCCC(NC(=O)c3cc(-c4cccc(F)c4)cs3)C2)cc1.O=C(O)C(F)(F)F` (stereo not drawn), the Inhibition in the assay on Plasmodium falciparum [1] is reported as 98%; with Plasmodium falciparum [2], 84%; in the assay on HepG2, 8%.
For `Cc1cnc2cc3c(cc2c1N1CCN(C)CC1)NCC3` the same measures were 100%, 69% and 12%.
Turning to `Cc1cc(F)ccc1-c1nc(N(C)CCN(C)C(=O)N(C)c2ccccc2)nc2c1ccc(=O)n2-c1c(F)cccc1F.O=C(O)C(F)(F)F`, the values for the Inhibition with Plasmodium falciparum [1], with Plasmodium falciparum [2] and in the assay with HepG2 were 87%, 77% and 0%, respectively.
Turning to `Cl.O=S(=O)(Nc1ccc2nccc(N3CCNCC3)c2c1)c1ccc2oc3ccccc3c2c1`, the Inhibition was 100% in the assay on Plasmodium falciparum [1], 2% in the assay on Plasmodium falciparum [2] and 16% with HepG2.
Turning to `COc1ccc(NC(=O)[C@H](CC(C)C)Nc2cc(C)nc(NCCOc3ccccc3)n2)cc1.O=C(O)C(F)(F)F`, the Inhibition in the assay on Plasmodium falciparum [1] is given as 100%; with Plasmodium falciparum [2] it was 65%; with HepG2 it was 0%.
Regarding `COC(=O)c1ccc2[nH]cc(C3CCN(CCC4CCN(C(=O)/C=C/c5ccc(Cl)c(Cl)c5)CC4)CC3)c2c1`, the Inhibition in the assay with Plasmodium falciparum [1] worked out at 97%; with Plasmodium falciparum [2] it was 59%; in the assay on HepG2, 24%.
For `CCCCCCNC(=O)C1Cc2c([nH]c3ccc(Br)cc23)C2(CCN(CCc3ccccc3)CC2)N1` (stereo not drawn) the same measures were 100%, 94% and 36%.
With `Cc1ccc(C2=NNC3(S2)C(=O)Nc2ccc(C)cc23)cc1` (stereo not drawn), the results for the Inhibition in the assay with Plasmodium falciparum [1], in the assay with Plasmodium falciparum [2] and in the assay on HepG2 were 95%, 89% and 35%, respectively.
For `Cc1cnc(N2CCN(CCCN3CCCC3)CC2)nc1Oc1ccc(-n2ccnc2)cc1.O=C(O)C(F)(F)F` the same measures were 99%, 82% and 12%.
As for `N=C(N)Nc1nc(-c2cccc(NC(=O)NCCc3c[nH]c4ccc(OCc5ccccc5)cc34)c2)cs1`, the Inhibition in the assay with Plasmodium falciparum [1] is 100%; in the assay on Plasmodium falciparum [2], 30%; with HepG2 it was 0%.
In the same order, the values of `CN1CCN(c2ccc(Nc3nccc(-c4c(-c5cccc(NC(=O)c6c(F)cccc6F)c5)nn5ccccc45)n3)cc2)CC1` are 98%, 98% and 86%.
As to `CN(c1ccc(NC(=O)Nc2cc(C(C)(C)C)on2)cc1)c1ccnc(NCCOC(=O)Nc2cc(C(C)(C)C)on2)n1.O=C(O)C(F)(F)F`, the Inhibition in the assay with Plasmodium falciparum [1] is recorded as 100%; in the assay on Plasmodium falciparum [2], 54%; in the assay with HepG2, 59%.
Turning to `CCN(CC)CCN(Cc1ccc(-c2ccc(C(F)(F)F)cc2)cc1)C(=O)Cn1c(CCc2c(F)cccc2F)nc(=O)c2ccccc21.O=C(O)C(O)C(O)C(=O)O`, the Inhibition with Plasmodium falciparum [1] is 100%; in the assay with Plasmodium falciparum [2], 61%; in the assay on HepG2, 36%.
In the same order, the values of `Nc1nc(N)c2c(ccc3c2ccn3CC2CC2)n1` are 96%, 3% and 46%.
Turning to `O=C(N/C(=C/c1cccc([N+](=O)[O-])c1)c1nc2ccccc2[nH]1)c1cccc(Br)c1`, the Inhibition with Plasmodium falciparum [1] is 85%; in the assay on Plasmodium falciparum [2] it was 88%; in the assay with HepG2, 0%.
Take `Cl.Nc1nc(N)c2c(Cl)c(N(Cc3ccccc3)Cc3ccccc3)ccc2n1`: the results for the Inhibition in the assay on Plasmodium falciparum [1], in the assay on Plasmodium falciparum [2] and in the assay on HepG2 were 96%, 2% and 66%, respectively.
Take `COc1cc(NC(=O)Nc2cccc3ccccc23)c(OC)cc1Cl`: the Inhibition with Plasmodium falciparum [1] was determined as 97%; in the assay on Plasmodium falciparum [2], 71%; in the assay on HepG2 it was 0%.
Consider `CC(Oc1c(C2CCN(CCCCNC(=O)c3ccc(-c4ccc(Cl)cc4)cc3)CC2)ccc2c1CCCC2)C(N)=O` (stereo not drawn), for which the values for the Inhibition with Plasmodium falciparum [1], in the assay with Plasmodium falciparum [2] and with HepG2 were 99%, 16% and 100%, respectively.
As to `CC(Cc1ccc(CNC(=O)c2ccc(CC(C)NCCc3cccc(Cl)c3)cc2)cc1)NCCc1cccc(Cl)c1` (stereo not drawn), the figures for the Inhibition in the assay with Plasmodium falciparum [1], in the assay with Plasmodium falciparum [2] and in the assay on HepG2 were 99%, 66% and 99%, respectively.
Consider `CC(C)(C)c1cc(C(=O)N2CCN(c3cnccn3)CC2)n(Cc2ccccc2)n1`, for which the Inhibition was 92% in the assay on Plasmodium falciparum [1], 33% in the assay with Plasmodium falciparum [2] and 0% in the assay with HepG2.
For `CCCCCCCN1CCC(NC(=O)Nc2ccnc3ccc(OC)cc23)C(C(=O)OCC)C1.O=C(O)C(=O)O` (stereo not drawn) the same measures were 100%, 73% and 11%.
In the case of `CNC(=O)c1ccc2nc(-c3ccc(-c4ccccc4)cc3)n(CC3CCN(CC4CCCC4)CC3)c2c1.O=C(O)C(F)(F)F`, the Inhibition is on record as 84% in the assay with Plasmodium falciparum [1], 36% in the assay with Plasmodium falciparum [2] and 13% in the assay on HepG2.

The record behind these values is ChEMBL document CHEMBL1157539, “Thousands of chemical starting points for antimalarial lead identification” (Nature, 2010).
